# The list is not random: actives were taken first. Their share in the collection is about 3.6%.
# PLK1 PBD block – PLK1 (human) polo-box domain binding inhibition; P53350; Plk1 PBD binding of FITC phosphopeptide, fluorescence polarization; Potency, µM, without a hit: max response, negative = inhibition, actives largely listed as inhibitors; 2.8% of 360,000 active; also: potency is read from the fitted curve at half-maximal effect; series mostly up to about 57 µM; % is scaled to controls: 0 for no effect and ±100 for the full control effect; nearly all actives have a fitted effect of over 65% in size
# Rango complex inh – Rango-importin beta binding inhibition; Q14974; Rango CFP/YFP FRET sensor + importin beta, 45 min; Potency, µM (doses to about 92.2 µM), inactives show at the top dose inhibition of complex formation; 0.031% of 340,000 active; AID 540263; calls by dose curve;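 also: potency is read from the fitted curve at half-maximal effect; 0% = DMSO wells and 100% = buffer wells lacking importin beta; nearly all actives have a fitted effect of over 15% in size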
#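 Inhibition scored from the CFP 486 nm/YFP 530 nm FRET ratio 45 min after adding 0.125 microM importin beta to 50 nM Rango biosensor preincubated 5 min with compound (room temperature, PBS with DTT, Tween-20, BSA). No-importin wells as positive control.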
# KAT2A inh – GCN5L2 (KAT2A) acetyltransferase inhibition. Potency, µM (top dose mostly 58.9 µM), without a hit: at the highest dose activity change, negative = inhibition, usual class: inhibitors. 0.21% of 390,000 active. GCN5L2 HAT assay, ThioGlo1 CoA-SH fluorescence. Q92830; also: potency is read from the fitted curve at half-maximal effect; % is scaled to controls: 0 for no effect and ±100 for the full control effect
#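 Titration-based screen in which CoA formation is detected via maleimide probe ThioGlo1 (50uM) turning fluorescent on thiol reaction; substrates H3(1-25) 75uM and acetyl-CoA 70uM, GCN5L2 20nM, 20 min incubation at room temperature.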
# VDR inh – vitamin D3 receptor (human) inhibition; P11473; VDR-SRC2-3 peptide fluorescence polarization, 2 h; Potency, µM, without a hit: max response, negative = inhibition, hits mostly inhibitors; 0.93% of 400,000 active; also: potency is read from the fitted curve at half-maximal effect; % is scaled to controls: 0 for no effect and ±100 for the full control effect
# Target sequence (P11473 whole entry, looked up): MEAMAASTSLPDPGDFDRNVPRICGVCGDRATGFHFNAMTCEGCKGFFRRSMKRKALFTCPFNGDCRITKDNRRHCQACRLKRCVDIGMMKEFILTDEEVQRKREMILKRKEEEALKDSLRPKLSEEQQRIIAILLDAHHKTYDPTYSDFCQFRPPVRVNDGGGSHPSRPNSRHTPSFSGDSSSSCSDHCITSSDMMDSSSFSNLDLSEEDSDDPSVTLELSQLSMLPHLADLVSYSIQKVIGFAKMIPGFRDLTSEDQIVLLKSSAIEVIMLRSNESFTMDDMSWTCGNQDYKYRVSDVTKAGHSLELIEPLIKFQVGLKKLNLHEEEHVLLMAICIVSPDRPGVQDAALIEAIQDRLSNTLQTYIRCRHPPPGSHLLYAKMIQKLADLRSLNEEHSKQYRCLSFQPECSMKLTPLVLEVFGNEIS
#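 Inhibition of the VDR/SRC2-3 peptide interaction is quantified by fluorescence polarization. Compounds (23 nl, pintool) incubate with the reagents for 2 hours at ambient room temperature.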
# Rango release inh – prevents RanGTP from dissociating the Rango-importin beta complex; 0.071% of 340,000 active; O95149+P62826; Biochemical FRET Rango-importin beta, RanGTP-induced dissociation; Potency, µM (titrated, usually from 46.1 µM), for the others: top-dose activity change, negative = inhibition; calls by dose curve; also: potency is read from the fitted curve at half-maximal effect; % of control where 0% means no effect; nearly all actives have a fitted effect of over 45% in size
#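 Two FRET readings bracket the reaction: one 5 min after compound meets Rango–importin beta, another 45 min after RanGTP-RCC1 (0.6 uM Ran, 0.2 uM RCC1, 2 mM GTP) is added. Only the second defines inhibition.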
# PI5P4Ka inh – inhibitors of human PI5P4K alpha; P48426; PI5P4Kalpha enzyme, ADP-Glo luminescence, 60 min; active compounds read low; max response, %; 1.2% of 330,000 active; active = max response of -50% or lower; inconclusive = between -30% and -50%; inactive = -30% or higher; also: value at the top dose of about 77 µM; % is scaled to controls: 0 for no effect and ±100 for the full control effect
#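 Enzyme plus substrate dispensed, test compounds pinned in, then ATP (5 microM final) added. After 60 min at RT, ADP-Glo reagent 1 for 45 min and reagent 2 for 30 min preceded luminescence imaging.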
# * hit, by the source's call; u = inconclusive; x = not tested or not shown; ! = not active in a repeat. Unless noted, calls follow the shape of the dose curve; as a rule, active = well fitted curve in the direction sought with a large enough effect; inconclusive = small, poorly fitted or top-dose-only effect, or another doubt; inactive = no such curve, though single readings can be large; an effect the other way counts as inactive or inconclusive.
SMILES,PLK1 PBD block,Rango complex inh,KAT2A inh,VDR inh,Rango release inh,PI5P4Ka inh
CCOC(=O)c1c(-c2ccc(OC)cc2)csc1NC(=O)CCN1C(=O)c2ccccc2C1=O,10.6µM*,u,-13.9%,-29.5%,-19.9%,x
CN(C)c1ccc(C(=S)NCc2ccco2)cc1,18.9µM*,u,-19.9%,u,u,-25.8
COc1ccc(-c2nnc(SCC(=O)Nc3c(C)cccc3C)nc2-c2ccc(OC)cc2)cc1,x,x,-1.4%,-13.4%,x,x
CCc1nn2c(=O)cc(COc3ccc(/C=C4\C(=N)N5N=C(C)SC5=NC4=O)cc3)nc2s1,u,-5.4%,u,-8.2%,-12.1%,-72.3*
CC(=O)Oc1cccc(N2C(=O)C3C4C=CC(C4=C(C)C)C3C2=O)c1 (stereo unspecified),16.8µM*,-2.7%,-4.0%,u,-10.0%,-22.1
Cc1cccc(Nc2ncnc3c2cnn3Cc2ccccc2)c1,23.8µM*,5.7%,0.5%,-11.8%,9.2%,-11.3
COc1cccc(-n2c(SCc3ccccc3C)nc3c([nH]c4ccccc43)c2=O)c1,x,x,-0.9%,10.1%,x,x
COc1cccc(/C=N/NC(=S)Nc2cccc(C(=O)O)c2)c1O,-19.0%,u,-16.2%,3.3%,u,-60.2*
COc1ccc(CCNC(=O)c2ccc3c(c2)N(Cc2c(F)cccc2Cl)C(=O)CS3)cc1OC,x,x,-2.6%,8.7%,x,x
O=C1Nc2ccccc2C1=Nc1ccc(S(=O)(=O)Nc2nccs2)cc1,26.7µM*,u,-1.1%,-14.1%,0.6%,-78.7*
COCCNC(=O)C(c1ccco1)N(C(=O)Cn1nnc2ccccc21)c1cc(C)ccc1C (stereo unspecified),3.36µM*,-0.4%,0.3%,u,19.0%,-21.8
CCOC(=O)c1c(C)n(-c2ccc(OC)cc2)c2ccc(O)c(CN(C)C)c12,29.9µM*,-0.4%,-0.1%,-12.4%,0.5%,1.2
C=C(C)C(=O)Nc1ccc2c(c1)OCCOCCOCCO2,-20.8%,-3.2%,1.5%,0.0%,-8.4%,-73.8*
C=CCOc1ccc(/C=C2\SC(=S)N(NS(=O)(=O)c3ccc(C)cc3)C2=O)cc1,26.7µM*,-0.3%,u,-14.9%,-8.6%,-55.0*
CC1CC=CC2C1C(=O)N(Cc1ccccc1)C2c1ccc(Br)cc1F (stereo unspecified),x,x,x,-26.3%,x,x
CCCSS/C(CCO)=C(/C)N(C=O)Cc1cnc(C)nc1N,x,x,-0.4%,25.1µM*,x,x
COc1ccccc1CNc1ccc(-c2nc(-c3ccccn3)no2)cc1[N+](=O)[O-],x,x,-0.3%,4.1%,x,x
CCCCCCCCCCCCCCSCC(=O)O,x,x,10µM*,u,x,x
CC1=C(C(=O)OCc2ccccc2)C(c2ccc(Cl)cc2Cl)NC(=O)N1CCCC(=O)O (stereo unspecified),-20.0%,1.1%,-2.6%,-0.7%,10.0%,-76.4*
O=S1(=O)[C@H]2C[C@@H]3C=C[C@@]2(CN1Cc1ccc(Cl)cc1)O3,-0.8%,0.4%,-6.8%,-3.3%,-4.9%,0.2
CCCc1nn2c(=O)cc(COc3ccc(NC(=O)c4ccco4)cc3)nc2s1,21.2µM*,-2.2%,-16.6%,-24.9%,1.6%,2.3
CC(C)Cn1nnnc1S(=O)(=O)Cc1cccc(C#N)c1,x,x,x,7.9%,x,x
Cc1ccc(S(=O)(=O)N2[C@@H](c3ccc(F)cc3)C(C(=O)O)=CC[C@H]2c2ccc(C(C)C)cc2)cc1,u,4.9%,u,-13.3%,-11.7%,8.0
O=C(O)c1ccc2nc(-c3ccccc3)sc2c1,-9.3%,0.4%,-1.3%,-18.2%,25.4%,-13.5
COC(=O)[C@]12CCCCC=C1N(CCC1=CCCCC1)C(=O)[C@H](CC(=O)NCc1ccc(C)o1)C2,-9.1%,x,x,x,x,u
SMILES,PLK1 PBD block,Rango complex inh,KAT2A inh,VDR inh,Rango release inh,PI5P4Ka inh
Cc1[nH]c(-c2ccccn2)nc(=S)c1Cl,29.9µM*,0.1%,25.8%,-3.1%,1.0%,-27.4
CC(=O)N[C@@H](CSC/C=C(\C)CC/C=C(\C)CCC=C(C)C)C(=O)O,x,x,u,50.1µM*!,x,x
Cc1ccccc1OCC(=O)OCc1cc(=O)n2nc(C3CCCCC3)sc2n1,x,x,1.3%,12.0%,x,x
CSc1ccccc1NC(=O)c1ccc([N+](=O)[O-])cc1,23.8µM*,-0.5%,1.1%,u,-14.6%,-20.5
CCOC(=O)c1sc(N)nc1C(F)(F)F,26.7µM*,-0.3%,x,-13.6%,-5.5%,-3.9
CCOC(=O)N1CCN(C(=O)CSc2nnc(-c3cc(OC)ccc3OC)o2)CC1,3.36µM*,-0.5%,0.4%,u,1.0%,u
Cc1ccc(OC(=O)c2cc(-c3ccc4c(c3)OCCO4)on2)c(C)c1,x,x,-22.7%,16.8%,x,x
CCOC(=O)N1CCN(C(=O)CSc2nnc(-c3ccccc3OC)o2)CC1,2.1%,-1.2%,0.5%,8.3%,-10.3%,-3.1
CC(Oc1ccccc1)C(=O)Nc1ccccc1C(=O)OCc1cc(=O)n2nc(C(C)C)sc2n1 (stereo unspecified),x,x,-8.1%,4.1%,x,x
COc1cccc(-c2nc(SCC(=O)Nc3ccc4c(c3)OCCO4)c(-c3ccc(C)cc3)[nH]2)c1,x,x,-13.2%,-1.2%,x,x
c1ccc(C2Nc3cccc4cccc(c34)N2)cc1,26.7µM*,0.9%,-3.5%,-15.5%,6.8%,u
CCCN(Cc1cccs1)C(=O)Nc1ccc(F)c(Cl)c1,x,x,-7.2%,-1.2%,x,x
CC1=C(/C=C/C(C)=C\C=C\C(C)=C\C(=O)O)C(C)(C)CCC1,x,x,5.5%,56.2µM*!,x,x
CCOC(=O)N1CCC(NC(=O)CS(=O)(=O)Cc2nc(-c3ccc(OC)cc3)oc2C)CC1,21.2µM*,0.7%,3.5%,u,u,0.1
Cc1ccc(C(=O)c2cn(Cc3ccc(F)cc3)c3nc(C)ccc3c2=O)cc1,x,x,10.2%,u,x,x
O=C(Cc1cccc2ccccc12)NC(NC(=S)Nc1ccccc1Cl)C(Cl)(Cl)Cl (stereo unspecified),23.8µM*,-3.9%,-0.2%,u,-9.6%,-13.5
COc1ccc(N2CC(C(=O)Nc3nnc(C4CCCCC4)s3)CC2=O)cc1 (stereo unspecified),29.9µM*,-4.6%,-3.0%,u,-5.0%,-16.0
COc1cc(NC(C)CCCN)c2ncccc2c1Oc1ccccc1 (stereo unspecified),-9.9%,u,-8.1%,0.1%,-24.0%,8.0
O=C(Nc1ccc(OCc2cc(=O)n3c4c(sc3n2)CCCC4)cc1)c1ccccc1,x,x,0.4%,-15.3%,x,x
N#C/C(=C\c1coc2ccccc2c1=O)C(N)=S,11.9µM*,u,u,u,-17.0%,u
O=C1N=c2ccc(Br)cc2=C1c1sc(=S)n(NS(=O)(=O)c2ccccc2)c1O,23.8µM*,-0.1%,u,u,4.7%,-98.1*
O=C(Nc1ccc2c(c1)OCO2)N1CCCc2ccccc21,-10.9%,-2.6%,2.7%,-0.9%,-15.7%,6.9
Cc1ccnc2nc(C(=O)OCC(=O)c3ccc(NC(=O)CC(C)C)cc3)nn12,0.7%,-2.2%,-9.0%,17.2%,10.5%,-26.6
CCOC(=O)c1c(NC(=O)C2CCCO2)sc(C(N)=O)c1C (stereo unspecified),-19.1%,-0.1%,-3.0%,-5.9%,-7.9%,-11.0
Nc1ccn([C@@H]2O[C@H](CO)[C@H](O)C2(F)F)c(=O)n1,x,x,0.6%,-10.3%,x,x
O=C(Nc1cccc(Cl)c1)OCC#CCCl,x,x,u,3.55µM*,x,x
Cc1ccc(NC(=O)CN2C=NS(=O)(=O)c3ccccc32)cc1,x,x,-7.6%,13.9%,x,x
